Measurements reported in PubChem BioAssay (NCI).
This is part of a sample that, as a whole, favours compounds with a hit. Of some 83,000 tested, about 20% had one in any assay.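 Values shown are percent growth following 48 h exposure of cells in 96-well plates to a single concentration of compound; below 10 was considered active.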 The source made the active and inactive calls.

Tests used:
Assay in all cases: NCI-60 one-dose screen, 48 h (100 = growth as untreated, 0 = no growth, -100 = all killed)
Details in all cases: 10 µM unless noted
SK-MEL-2 melanoma = tested on: SK-MEL-2 melanoma
EKVX NSCLC = tested on: EKVX NSCLC
SN12C renal = tested on: SN12C renal
UO-31 renal = tested on: UO-31 renal
TK-10 renal = tested on: TK-10 renal
ACHN renal = tested on: ACHN renal
CCRF-CEM leukemia = tested on: CCRF-CEM leukemia
MOLT-4 leukemia = tested on: MOLT-4 leukemia
SR leukemia = tested on: SR leukemia
RPMI-8226 leukemia = tested on: RPMI-8226 leukemia
OVCAR-8 ovarian = tested on: OVCAR-8 ovarian
OVCAR-5 ovarian = tested on: OVCAR-5 ovarian
OVCAR-4 ovarian = tested on: OVCAR-4 ovarian
SK-OV-3 ovarian = tested on: SK-OV-3 ovarian
OVCAR-3 ovarian = tested on: OVCAR-3 ovarian
HS 578T breast = tested on: HS 578T breast
NCI/ADR-RES ovarian = tested on: NCI/ADR-RES ovarian
T-47D breast = tested on: T-47D breast
A498 renal = tested on: A498 renal
IGROV1 ovarian = tested on: IGROV1 ovarian

Measured: growth

COc1ccc(-c2cc(-c3nnc(SCC(=O)Nc4ccc(/C(C)=N\O)cc4)o3)c3ccccc3n2)cc1
inactive: SK-MEL-2 melanoma 98% | EKVX NSCLC 103% | SN12C renal 104% | UO-31 renal 97.7% | TK-10 renal 96.4% | ACHN renal 117% | CCRF-CEM leukemia 97.9% | MOLT-4 leukemia 106% | SR leukemia 113% | RPMI-8226 leukemia 99% | OVCAR-8 ovarian 105% | OVCAR-5 ovarian 113% | OVCAR-4 ovarian 103% | SK-OV-3 ovarian 111% | OVCAR-3 ovarian 98% | HS 578T breast 99.9% | NCI/ADR-RES ovarian 102% | T-47D breast 102%

C=C(C)[C@@H]1CC[C@]2(C(=O)n3ccnc3)CC[C@]3(C)[C@H](CC[C@@H]4[C@@]5(C)CCCNC(C)(C)[C@@H]5CC[C@]43C)[C@@H]12
active: SR leukemia -33% | RPMI-8226 leukemia -51.3%
inactive: SK-MEL-2 melanoma 53.5% | EKVX NSCLC 61.9% | SN12C renal 29.6% | UO-31 renal 43.8% | TK-10 renal 70.5% | ACHN renal 46.6% | A498 renal 84% | OVCAR-8 ovarian 62.8% | OVCAR-5 ovarian 74.9% | OVCAR-4 ovarian 38.3% | SK-OV-3 ovarian 61.9% | IGROV1 ovarian 20.4% | OVCAR-3 ovarian 30.9% | HS 578T breast 47.4% | NCI/ADR-RES ovarian 32.9% | T-47D breast 11.4%

C=C(C)[C@@H]1CC[C@]2(C(=O)NCCCO)CC[C@]3(C)[C@H](CC[C@@H]4[C@@]5(C)CCCNC(C)(C)[C@@H]5CC[C@]43C)[C@@H]12
active: SR leukemia -19.5%
inactive: SK-MEL-2 melanoma 94.1% | EKVX NSCLC 77.5% | SN12C renal 70.9% | UO-31 renal 56.1% | TK-10 renal 91.2% | ACHN renal 89.5% | CCRF-CEM leukemia 60.4% | MOLT-4 leukemia 30.5% | RPMI-8226 leukemia 29% | OVCAR-8 ovarian 87.4% | OVCAR-5 ovarian 88% | OVCAR-4 ovarian 69.3% | SK-OV-3 ovarian 85.5% | IGROV1 ovarian 75.9% | OVCAR-3 ovarian 79.2% | HS 578T breast 61.9% | T-47D breast 43.8%

O=[N+]([O-])c1ccc(N=Nc2c(O)c(N=Nc3cc([N+](=O)[O-])cc([N+](=O)[O-])c3O)cc(N=Nc3cc(S(=O)(=O)O)cc4cc(S(=O)(=O)O)cc(O)c34)c2O)cc1
inactive: SK-MEL-2 melanoma 100% | EKVX NSCLC 102% | SN12C renal 101% | UO-31 renal 83.2% | TK-10 renal 98.6% | ACHN renal 101% | CCRF-CEM leukemia 97.2% | MOLT-4 leukemia 86.7% | SR leukemia 86.1% | RPMI-8226 leukemia 102% | OVCAR-8 ovarian 108% | OVCAR-5 ovarian 104% | OVCAR-4 ovarian 98.4% | SK-OV-3 ovarian 96.2% | IGROV1 ovarian 108% | OVCAR-3 ovarian 104% | HS 578T breast 101% | NCI/ADR-RES ovarian 103% | T-47D breast 109%

COc1ccc(C(=O)c2cc(F)c(F)c(OC)c2F)cc1OC(=O)CCl
inactive: SK-MEL-2 melanoma 25.9% | EKVX NSCLC 73.9% | SN12C renal 39.4% | UO-31 renal 71.8% | TK-10 renal 88.2% | ACHN renal 59.8% | CCRF-CEM leukemia 32.8% | MOLT-4 leukemia 29.6% | SR leukemia 20.8% | RPMI-8226 leukemia 37.2% | OVCAR-8 ovarian 51.1% | OVCAR-5 ovarian 103% | OVCAR-4 ovarian 81.7% | SK-OV-3 ovarian 45.9% | IGROV1 ovarian 43.7% | OVCAR-3 ovarian 13.7% | HS 578T breast 65.4% | NCI/ADR-RES ovarian 14.3% | T-47D breast 44.1%

O=C1NN(c2ccccc2)C(c2ccc3c(c2)OCO3)N2CCC[C@@H]12 (stereo not given in full)
inactive: SK-MEL-2 melanoma 89.8% | EKVX NSCLC 102% | SN12C renal 110% | UO-31 renal 85.4% | TK-10 renal 92.2% | ACHN renal 101% | A498 renal 97.5% | SR leukemia 92.1% | RPMI-8226 leukemia 105% | OVCAR-8 ovarian 96.8% | OVCAR-5 ovarian 108% | OVCAR-4 ovarian 108% | SK-OV-3 ovarian 99% | IGROV1 ovarian 89.7% | OVCAR-3 ovarian 100% | HS 578T breast 104% | NCI/ADR-RES ovarian 97.9% | T-47D breast 90.9%

Cc1cccc(C)c1NC(=O)CN(CC(C)C)CC(O)COc1ccccc1 (stereo not given)
inactive: SK-MEL-2 melanoma 93.8% | EKVX NSCLC 85.2% | SN12C renal 104% | UO-31 renal 85.8% | TK-10 renal 96.9% | ACHN renal 104% | CCRF-CEM leukemia 96.9% | MOLT-4 leukemia 88.2% | SR leukemia 92.1% | RPMI-8226 leukemia 89.2% | OVCAR-8 ovarian 105% | OVCAR-5 ovarian 99.9% | OVCAR-4 ovarian 86.9% | SK-OV-3 ovarian 90.1% | IGROV1 ovarian 94.3% | OVCAR-3 ovarian 111% | HS 578T breast 118% | NCI/ADR-RES ovarian 86.7% | T-47D breast 85.3%

CC1(C)[C@@H](O)CC[C@]2(C)[C@H]3CC[C@@H]4[C@H]5[C@H](c6cn(-c7ccccc7)nn6)CC[C@]5(CO)CC[C@@]4(C)[C@]3(C)CC[C@@H]12
inactive: SK-MEL-2 melanoma 92.4% | EKVX NSCLC 88% | SN12C renal 90% | UO-31 renal 79.9% | TK-10 renal 98.4% | ACHN renal 84.4% | CCRF-CEM leukemia 94.4% | MOLT-4 leukemia 67.7% | SR leukemia 64.7% | RPMI-8226 leukemia 73.2% | OVCAR-8 ovarian 85.2% | OVCAR-5 ovarian 118% | OVCAR-4 ovarian 98.3% | SK-OV-3 ovarian 103% | IGROV1 ovarian 119% | OVCAR-3 ovarian 88.2% | HS 578T breast 94.6% | NCI/ADR-RES ovarian 80.9% | T-47D breast 63.9%

N#CCNc1ccc(C(=O)O)cc1
inactive: SK-MEL-2 melanoma 108% | EKVX NSCLC 104% | SN12C renal 103% | UO-31 renal 101% | TK-10 renal 97.4% | ACHN renal 111% | CCRF-CEM leukemia 99.3% | MOLT-4 leukemia 96.3% | SR leukemia 99.2% | RPMI-8226 leukemia 102% | OVCAR-8 ovarian 102% | OVCAR-5 ovarian 120% | OVCAR-4 ovarian 117% | SK-OV-3 ovarian 105% | IGROV1 ovarian 103% | OVCAR-3 ovarian 110% | HS 578T breast 105% | NCI/ADR-RES ovarian 105% | T-47D breast 99.2%

COc1ccc(C(=O)c2cc(OC)c(OC)c(OC)c2)cc1OC(=O)C(Cl)(Cl)Cl
active: CCRF-CEM leukemia 8.37% | SR leukemia 6.59% | OVCAR-8 ovarian 2.55% | SK-OV-3 ovarian 8.13% | OVCAR-3 ovarian -13.5% | NCI/ADR-RES ovarian 9.28%
inactive: SK-MEL-2 melanoma 29.8% | EKVX NSCLC 61.3% | SN12C renal 30.9% | UO-31 renal 39.1% | TK-10 renal 65.6% | ACHN renal 31.8% | MOLT-4 leukemia 11.8% | RPMI-8226 leukemia 17.9% | OVCAR-5 ovarian 63.8% | OVCAR-4 ovarian 59.7% | IGROV1 ovarian 15.9% | HS 578T breast 38.9% | T-47D breast 63%

COCCOCCOCc1n(Cc2ccc3ccccc3n2)c2ccccc2[n+]1Cc1ccc2ccccc2n1
inactive: EKVX NSCLC 71.6% | SN12C renal 11.4% | UO-31 renal 67.3% | TK-10 renal 37.6% | ACHN renal 97.6% | CCRF-CEM leukemia 31.6% | MOLT-4 leukemia 26.3% | OVCAR-8 ovarian 19.9% | OVCAR-5 ovarian 40.6% | OVCAR-4 ovarian 15.4% | SK-OV-3 ovarian 21.3% | IGROV1 ovarian 20.2% | HS 578T breast 47.1% | NCI/ADR-RES ovarian 102%
active: SK-MEL-2 melanoma -8.51% | SR leukemia 9.58% | RPMI-8226 leukemia 1.07% | OVCAR-3 ovarian 7.54% | T-47D breast -4.32%
